Results filed as inconclusive are left out. Active and inactive are the calls of the source. Unless noted, calls come from the whole dose curve; as a rule, active = well fitted curve in the direction sought with a large enough effect; inconclusive = small, poorly fitted or top-dose-only effect, or another doubt; inactive = no such curve, though single readings can be large; an effect the other way counts as inactive or inconclusive.
Columns and labels:
[1] = target: Catechol O-methyltransferase (Homo sapiens) (UniProt P21964); assay: Confirmatory Screen for Target Class Profiling of Small Molecule Inhibitors of Methyltransferases (AID 1745852; calls by dose curve; note: potency is the fitted concentration of half-maximal effect; for activity change, negative = inhibition: % is set by controls: 0 for no effect and ±100 for the full control effect); conditions: MTase-Glo luminescence, SAH detection, recombinant enzyme; measured here: COMT max response; stronger effect = lower value
[2] = target: Guanidinoacetate N-methyltransferase (Homo sapiens) (UniProt Q14353); assay: as above; conditions: MTase-Glo luminescence, SAH detection, recombinant enzyme; activity change, negative = inhibition: at 57.3 µM (top of the series) unless noted
[3] = target: Nicotinamide N-methyltransferase (Homo sapiens) (UniProt P40261); assay: as above; conditions: MTase-Glo luminescence, SAH detection, recombinant enzyme; measured here: NNMT max response; stronger effect = lower value
[4] = target: Phenylethanolamine N-methyltransferase (Homo sapiens) (UniProt P11086); assay: as above; conditions: MTase-Glo luminescence, SAH detection, recombinant enzyme; measured here: PNMT max response; stronger effect = lower value
[5] = target: Rap guanine nucleotide exchange factor 3 (Homo sapiens) (UniProt O95398); assay: Confirmatory qHTS for antagonist of cAMP-regulated guanine nucleotide exchange factor 3 (EPAC1) (AID 1645880); conditions: EPAC1 Rap1B-BODIPY-GDP exchange, fluorescence; note: potency is the fitted concentration of half-maximal effect; nearly all actives have a fitted effect of over 55% in size
In short: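 Released BODIPY-GDP fluoresces less than Rap1-bound BODIPY-GDP; the signal is followed at 480/540 nm at 5-min intervals over 30 min, after 5 min at room temperature. Reactions contain 100 nM EPAC1, 250 nM RAP1B-BODIPY-GDP and 50 uM GDP; results are normalized to ATA and DMSO.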

[6] = target: Rap guanine nucleotide exchange factor 3 (Homo sapiens) (UniProt O95398); assay: Confirmatory qHTS for agonist of cAMP-regulated guanine nucleotide exchange factor 3 (EPAC1) (AID 1645881); conditions: EPAC1 Rap1B BODIPY-GDP exchange fluorescence, 100% = cAMP control response; series mostly up to 154 µM;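 note: EPAC1 catalysed release of BODIPY-GDP from Rap1B seen as fluorescence loss; nearly all actives have a fitted effect of over 75% in size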
[7] = target: Rap guanine nucleotide exchange factor 4 (Homo sapiens) (UniProt Q8WZA2); assay: Confirmatory qHTS for agonist of cAMP-regulated guanine nucleotide exchange factor 4 (EPAC2) (AID 1645884); conditions: EPAC2 GEF activity, Rap1B-BODIPY-GDP fluorescence, percent relative to cAMP agonist control; series mostly up to 154 µM;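 note: nucleotide exchange releases bodipy-GDP from Rap1 and this lowers its fluorescence; % is set by controls: 0 for no effect and ±100 for the full control effect; nearly all actives have a fitted effect of over 65% in size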
[8] = target: Rap guanine nucleotide exchange factor 3 (Homo sapiens) (UniProt O95398); assay: Counterscreen qHTS for antagonist of cAMP-regulated guanine nucleotide exchange factor 3 (EPAC1) (AID 1645888); conditions: Rap1B-BODIPY-GDP nucleotide exchange, fluorescence; series mostly up to 154 µM; note: % of control where 0% means no effect
In short: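 Rap1B–BODIPY-GDP (250 nM) with 50 uM GDP; compounds pin-transferred to 9.74 nM–152 uM final (activator) or from 7.32 nM upwards (inhibitor). Fluorescence Ex/Em 480/540 nm read at 5 and 30 min, then after adding cAMP or buffer, at room temperature.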

[9] = target: Rap guanine nucleotide exchange factor 3 (Homo sapiens) (UniProt O95398); assay: Counterscreen qHTS for agonist of cAMP-regulated guanine nucleotide exchange factor 3 (EPAC1) (AID 1645889); conditions: EPAC1 Rap1B-BODIPY-GDP exchange, fluorescence; series mostly up to 154 µM; note: % of control where 0% means no effect; nearly all actives have a fitted effect of over 40% in size
Text: Assay Provider (PI): Xiaodong Cheng Ph.D. The University of Texas Medical Branch, […], TX MLPCN Grant: NS066510 In multi-cellular eukaryotic organisms, the effects of cAMP are transduced by two ubiquitously-expressed intracellular cAMP receptors, the classic protein kinase A/cAMP-dependent protein kinase (PKA/cAPK) and the more recently discovered exchange protein directly activated by cAMP/cAMP-regulated guanine nucleotide exchange factor (EPAC/cAMP-GEF). Both PKA and EPAC are ubiquitously expressed in all tissues, and an increase in intracellular cAMP levels will lead to the activation of both PKA and EPAC. Therefore, careful dissections of the individual role and relative contribution of EPAC and PKA within the overall cAMP signaling in various model systems are critical for further elucidating the mechanism of cAMP signaling. To date no EPAC-specific antagonists and agonist, as well as isoform-specific agonists have been reported, and developing EPAC-specific pharmacological probes to determine the physiological functions that EPAC play in the overall cAMP-mediated signaling remains a major challenge within the research field. Furthermore, identified regulators of EPAC may lead to new mechanism-based therapeutic strategies specifically targeting the EPAC / cAMP-signaling components as EPAC has been implicated to play important roles in major human pathological conditions such as diabetes, heart disease, and cancer. This qHTS will be used to screen the Molecular Libraries Small Molecule Repository (MLSMR) as a concentration-titration series using the NCGC unique quantitative screening (qHTS) platform to find activators for EPAC1. […] Activators are identified by monitoring the change in fluorescence signal as the exchanged free BODIPY-GDP has a reduced fluorescence compared to Rap1-bound BODIPY-GDP. […]
EPAC1 Counterscreen PROTOCOL TABLE SEQUENCE No. (e.g., 1, 2, 3, etc.); […] […] Fluorescence. (Read 1), Ex/Em = 480 nm / 540 nm. […] Fluorescence. (Read 2), Ex/Em = 480 nm/ 540 nm. […] Fluorescence. (Read 3), Ex/Em = 480 nm / 540 nm. […] Fluorescence. (Read 4), Ex/Em = 480 nm / 540 nm. […]

[10] = target: Rap guanine nucleotide exchange factor 4 (Homo sapiens) (UniProt Q8WZA2); assay: Confirmatory qHTS for antagonist of cAMP-regulated guanine nucleotide exchange factor 4 (EPAC2) (AID 1645885); conditions: EPAC2 Rap1B-BODIPY-GDP exchange fluorescence, biochemical; series mostly up to 12.7 µM; note: nearly all actives have a fitted effect of over 25% in size; for activity change, negative = inhibition: % is set by controls: 0 for no effect and ±100 for the full control effect

Sequence of Rap guanine nucleotide exchange factor 3 (Homo sapiens) (O95398 whole entry, looked up): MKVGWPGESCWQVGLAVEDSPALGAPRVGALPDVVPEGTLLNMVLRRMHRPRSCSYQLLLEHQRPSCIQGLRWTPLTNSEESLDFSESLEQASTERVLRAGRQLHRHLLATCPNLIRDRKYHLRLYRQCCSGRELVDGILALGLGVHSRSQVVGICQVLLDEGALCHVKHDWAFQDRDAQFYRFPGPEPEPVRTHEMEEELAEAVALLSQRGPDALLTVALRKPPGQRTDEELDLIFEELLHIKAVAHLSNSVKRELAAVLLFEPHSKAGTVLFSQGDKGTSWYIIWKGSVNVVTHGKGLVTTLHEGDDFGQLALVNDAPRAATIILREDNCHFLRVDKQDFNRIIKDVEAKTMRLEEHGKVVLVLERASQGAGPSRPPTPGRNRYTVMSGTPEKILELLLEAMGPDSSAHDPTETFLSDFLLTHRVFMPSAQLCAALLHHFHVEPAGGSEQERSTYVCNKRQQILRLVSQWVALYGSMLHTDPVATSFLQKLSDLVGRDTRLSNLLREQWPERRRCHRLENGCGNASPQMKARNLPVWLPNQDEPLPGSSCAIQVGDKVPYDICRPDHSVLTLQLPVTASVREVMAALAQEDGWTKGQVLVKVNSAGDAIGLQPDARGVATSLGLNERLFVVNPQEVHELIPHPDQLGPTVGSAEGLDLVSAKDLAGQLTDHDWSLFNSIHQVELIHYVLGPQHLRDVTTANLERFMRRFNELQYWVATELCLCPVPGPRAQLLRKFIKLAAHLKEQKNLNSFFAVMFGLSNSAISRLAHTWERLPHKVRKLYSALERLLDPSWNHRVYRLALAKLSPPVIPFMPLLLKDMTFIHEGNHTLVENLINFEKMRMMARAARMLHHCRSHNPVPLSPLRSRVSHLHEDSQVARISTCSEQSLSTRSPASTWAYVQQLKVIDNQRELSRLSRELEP
Sequence of Catechol O-methyltransferase (Homo sapiens) (P21964 whole entry, looked up): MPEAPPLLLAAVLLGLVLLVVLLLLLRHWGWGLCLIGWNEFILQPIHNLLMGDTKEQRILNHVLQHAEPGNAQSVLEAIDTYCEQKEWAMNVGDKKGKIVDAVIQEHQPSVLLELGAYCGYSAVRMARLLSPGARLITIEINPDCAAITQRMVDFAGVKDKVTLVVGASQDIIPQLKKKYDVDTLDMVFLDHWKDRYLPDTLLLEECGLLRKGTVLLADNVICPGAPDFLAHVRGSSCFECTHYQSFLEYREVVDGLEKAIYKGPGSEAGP
Sequence of Nicotinamide N-methyltransferase (Homo sapiens) (P40261 whole entry, looked up): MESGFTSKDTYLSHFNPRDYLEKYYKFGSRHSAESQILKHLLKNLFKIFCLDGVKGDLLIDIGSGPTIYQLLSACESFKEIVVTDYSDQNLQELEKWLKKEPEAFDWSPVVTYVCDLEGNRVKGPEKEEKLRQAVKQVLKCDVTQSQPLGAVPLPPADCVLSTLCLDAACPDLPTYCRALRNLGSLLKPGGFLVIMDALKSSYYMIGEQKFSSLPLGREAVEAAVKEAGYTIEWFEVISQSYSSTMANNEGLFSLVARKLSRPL
Sequence of Phenylethanolamine N-methyltransferase (Homo sapiens) (P11086 whole entry, looked up): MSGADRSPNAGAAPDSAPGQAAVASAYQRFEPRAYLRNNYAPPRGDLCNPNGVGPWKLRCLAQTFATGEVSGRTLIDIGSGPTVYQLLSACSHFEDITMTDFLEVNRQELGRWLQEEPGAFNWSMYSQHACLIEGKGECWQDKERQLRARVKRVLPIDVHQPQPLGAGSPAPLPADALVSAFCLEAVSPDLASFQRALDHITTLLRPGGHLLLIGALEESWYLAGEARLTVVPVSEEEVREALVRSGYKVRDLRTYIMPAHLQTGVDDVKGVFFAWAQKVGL
Sequence of Rap guanine nucleotide exchange factor 4 (Homo sapiens) (Q8WZA2 whole entry, looked up): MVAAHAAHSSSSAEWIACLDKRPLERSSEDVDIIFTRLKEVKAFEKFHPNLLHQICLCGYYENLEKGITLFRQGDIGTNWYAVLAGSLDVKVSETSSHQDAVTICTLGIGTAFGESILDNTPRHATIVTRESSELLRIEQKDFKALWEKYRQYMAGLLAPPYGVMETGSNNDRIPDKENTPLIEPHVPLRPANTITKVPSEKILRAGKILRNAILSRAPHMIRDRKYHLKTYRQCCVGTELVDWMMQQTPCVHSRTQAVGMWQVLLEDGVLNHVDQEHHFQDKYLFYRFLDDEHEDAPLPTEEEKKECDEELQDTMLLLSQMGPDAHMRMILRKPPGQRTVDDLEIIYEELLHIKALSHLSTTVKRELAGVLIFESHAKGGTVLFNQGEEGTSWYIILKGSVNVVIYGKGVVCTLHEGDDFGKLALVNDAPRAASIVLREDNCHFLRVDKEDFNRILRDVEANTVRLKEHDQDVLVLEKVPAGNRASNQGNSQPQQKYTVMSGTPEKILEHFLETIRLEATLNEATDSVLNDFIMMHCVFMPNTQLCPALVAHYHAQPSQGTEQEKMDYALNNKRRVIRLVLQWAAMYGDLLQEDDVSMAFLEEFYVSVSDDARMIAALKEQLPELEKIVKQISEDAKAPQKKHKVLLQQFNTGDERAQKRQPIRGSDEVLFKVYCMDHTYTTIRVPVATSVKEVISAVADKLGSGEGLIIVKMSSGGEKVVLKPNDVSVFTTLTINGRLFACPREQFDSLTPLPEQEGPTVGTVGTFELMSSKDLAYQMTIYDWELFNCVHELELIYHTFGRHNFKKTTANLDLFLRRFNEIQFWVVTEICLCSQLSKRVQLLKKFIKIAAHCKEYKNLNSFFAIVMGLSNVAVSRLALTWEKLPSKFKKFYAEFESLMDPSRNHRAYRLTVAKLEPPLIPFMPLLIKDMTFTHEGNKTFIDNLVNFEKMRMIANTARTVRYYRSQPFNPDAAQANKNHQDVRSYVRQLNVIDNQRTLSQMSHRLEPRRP

O=C(CCc1ccccc1)c1c(O)c([C@@H]2O[C@H](CO)[C@@H](O)[C@H](O)[C@H]2O)c(O)c([C@@H]2O[C@H](CO)[C@@H](O)[C@H](O)[C@H]2O)c1O
activity [1]: -89.3% | activity change, negative = inhibition [2]: 2.13% [at 19.1 µM] | activity [3]: -0.132% | activity [4]: 4.21%

CCc1nnc(NS(=O)(=O)c2ccc(NC(=S)NC(=O)/C=C/c3ccc(F)cc3)cc2)s1
Potency [5]: 37.9 µM (active) | outcome [6]: inactive | outcome [7]: inactive | outcome [8]: inactive | outcome [9]: inactive

O=C(O)CC1(O)C(=O)Nc2ccccc21 (stereo not given)
activity [1]: 0% | activity change, negative = inhibition [2]: 0% [at 85.7 µM] | activity [3]: 4.18% | activity [4]: -0.0725%

N#Cc1cccc(-c2c[nH]c3ncnc(N4CCOCC4)c23)c1
activity [1]: -74.9% | Potency [2]: 24.1 µM (active) | activity [3]: -64.5% | activity [4]: -72.3%

CC(C)N(CCCNC(=O)Nc1ccc(C(C)(C)C)cc1)C[C@H]1O[C@@H](n2ccc3c(N)ncnc32)[C@H](O)[C@@H]1O
activity [1]: -14.9% | activity change, negative = inhibition [2]: -7.92% | activity [3]: -18.1% | activity [4]: -18.6%

Cc1cc(C)c2nc(-c3ccccn3)cc(C(=O)Nc3ccc(S(=O)(=O)Nc4onc(C)c4C)cc3)c2c1
outcome [6]: inactive | outcome [7]: inactive | outcome [10]: inactive; activator; fitted 7.5686 uM | outcome [8]: inactive

CC1OC(OC2C(OC(=O)[C@]34CCC(C)(C)C[C@H]3C3=CCC5[C@@]6(C)CC[C@H](OC7OC(C(=O)O)C(O)C(O)C7O)C(C)(C)C6CC[C@@]5(C)[C@]3(C)CC4O)OC(CO)C2O)C(O)C(O)C1OC1OCC(O)C(O)C1O (stereo not given in full)
activity [1]: -87.7% | activity change, negative = inhibition [2]: 0% [at 19.1 µM] | activity [3]: -6.05% | activity [4]: -8.02%

Cc1ccc([C@@H]2CC=C(C(=O)O)[C@H](c3ccc(C(C)(C)C)cc3)N2S(=O)(=O)c2ccc(C)cc2)cc1
Potency [5]: 50.1 µM (active) | outcome [6]: inactive | activation [7]: 5.81% [at 17.1 µM] (inactive) | outcome [10]: inactive | activity change, negative = inhibition [8]: -12.2% [at 30.8 µM] (inactive) | activation [9]: 14.8% [at 30.8 µM] (inactive)

From PubChem BioAssay (NCATS)
